mHTT CaM bind: disrupts binding of mutant huntingtin to calmodulin | P42858 | AlphaScreen His-mHTT/GST-CaM binding, luminescence | inhibition, % at 15 µM | actives 3.6% (n = 190,000) | AID 1671202
Target sequence (P42858 whole entry, looked up, change not shown): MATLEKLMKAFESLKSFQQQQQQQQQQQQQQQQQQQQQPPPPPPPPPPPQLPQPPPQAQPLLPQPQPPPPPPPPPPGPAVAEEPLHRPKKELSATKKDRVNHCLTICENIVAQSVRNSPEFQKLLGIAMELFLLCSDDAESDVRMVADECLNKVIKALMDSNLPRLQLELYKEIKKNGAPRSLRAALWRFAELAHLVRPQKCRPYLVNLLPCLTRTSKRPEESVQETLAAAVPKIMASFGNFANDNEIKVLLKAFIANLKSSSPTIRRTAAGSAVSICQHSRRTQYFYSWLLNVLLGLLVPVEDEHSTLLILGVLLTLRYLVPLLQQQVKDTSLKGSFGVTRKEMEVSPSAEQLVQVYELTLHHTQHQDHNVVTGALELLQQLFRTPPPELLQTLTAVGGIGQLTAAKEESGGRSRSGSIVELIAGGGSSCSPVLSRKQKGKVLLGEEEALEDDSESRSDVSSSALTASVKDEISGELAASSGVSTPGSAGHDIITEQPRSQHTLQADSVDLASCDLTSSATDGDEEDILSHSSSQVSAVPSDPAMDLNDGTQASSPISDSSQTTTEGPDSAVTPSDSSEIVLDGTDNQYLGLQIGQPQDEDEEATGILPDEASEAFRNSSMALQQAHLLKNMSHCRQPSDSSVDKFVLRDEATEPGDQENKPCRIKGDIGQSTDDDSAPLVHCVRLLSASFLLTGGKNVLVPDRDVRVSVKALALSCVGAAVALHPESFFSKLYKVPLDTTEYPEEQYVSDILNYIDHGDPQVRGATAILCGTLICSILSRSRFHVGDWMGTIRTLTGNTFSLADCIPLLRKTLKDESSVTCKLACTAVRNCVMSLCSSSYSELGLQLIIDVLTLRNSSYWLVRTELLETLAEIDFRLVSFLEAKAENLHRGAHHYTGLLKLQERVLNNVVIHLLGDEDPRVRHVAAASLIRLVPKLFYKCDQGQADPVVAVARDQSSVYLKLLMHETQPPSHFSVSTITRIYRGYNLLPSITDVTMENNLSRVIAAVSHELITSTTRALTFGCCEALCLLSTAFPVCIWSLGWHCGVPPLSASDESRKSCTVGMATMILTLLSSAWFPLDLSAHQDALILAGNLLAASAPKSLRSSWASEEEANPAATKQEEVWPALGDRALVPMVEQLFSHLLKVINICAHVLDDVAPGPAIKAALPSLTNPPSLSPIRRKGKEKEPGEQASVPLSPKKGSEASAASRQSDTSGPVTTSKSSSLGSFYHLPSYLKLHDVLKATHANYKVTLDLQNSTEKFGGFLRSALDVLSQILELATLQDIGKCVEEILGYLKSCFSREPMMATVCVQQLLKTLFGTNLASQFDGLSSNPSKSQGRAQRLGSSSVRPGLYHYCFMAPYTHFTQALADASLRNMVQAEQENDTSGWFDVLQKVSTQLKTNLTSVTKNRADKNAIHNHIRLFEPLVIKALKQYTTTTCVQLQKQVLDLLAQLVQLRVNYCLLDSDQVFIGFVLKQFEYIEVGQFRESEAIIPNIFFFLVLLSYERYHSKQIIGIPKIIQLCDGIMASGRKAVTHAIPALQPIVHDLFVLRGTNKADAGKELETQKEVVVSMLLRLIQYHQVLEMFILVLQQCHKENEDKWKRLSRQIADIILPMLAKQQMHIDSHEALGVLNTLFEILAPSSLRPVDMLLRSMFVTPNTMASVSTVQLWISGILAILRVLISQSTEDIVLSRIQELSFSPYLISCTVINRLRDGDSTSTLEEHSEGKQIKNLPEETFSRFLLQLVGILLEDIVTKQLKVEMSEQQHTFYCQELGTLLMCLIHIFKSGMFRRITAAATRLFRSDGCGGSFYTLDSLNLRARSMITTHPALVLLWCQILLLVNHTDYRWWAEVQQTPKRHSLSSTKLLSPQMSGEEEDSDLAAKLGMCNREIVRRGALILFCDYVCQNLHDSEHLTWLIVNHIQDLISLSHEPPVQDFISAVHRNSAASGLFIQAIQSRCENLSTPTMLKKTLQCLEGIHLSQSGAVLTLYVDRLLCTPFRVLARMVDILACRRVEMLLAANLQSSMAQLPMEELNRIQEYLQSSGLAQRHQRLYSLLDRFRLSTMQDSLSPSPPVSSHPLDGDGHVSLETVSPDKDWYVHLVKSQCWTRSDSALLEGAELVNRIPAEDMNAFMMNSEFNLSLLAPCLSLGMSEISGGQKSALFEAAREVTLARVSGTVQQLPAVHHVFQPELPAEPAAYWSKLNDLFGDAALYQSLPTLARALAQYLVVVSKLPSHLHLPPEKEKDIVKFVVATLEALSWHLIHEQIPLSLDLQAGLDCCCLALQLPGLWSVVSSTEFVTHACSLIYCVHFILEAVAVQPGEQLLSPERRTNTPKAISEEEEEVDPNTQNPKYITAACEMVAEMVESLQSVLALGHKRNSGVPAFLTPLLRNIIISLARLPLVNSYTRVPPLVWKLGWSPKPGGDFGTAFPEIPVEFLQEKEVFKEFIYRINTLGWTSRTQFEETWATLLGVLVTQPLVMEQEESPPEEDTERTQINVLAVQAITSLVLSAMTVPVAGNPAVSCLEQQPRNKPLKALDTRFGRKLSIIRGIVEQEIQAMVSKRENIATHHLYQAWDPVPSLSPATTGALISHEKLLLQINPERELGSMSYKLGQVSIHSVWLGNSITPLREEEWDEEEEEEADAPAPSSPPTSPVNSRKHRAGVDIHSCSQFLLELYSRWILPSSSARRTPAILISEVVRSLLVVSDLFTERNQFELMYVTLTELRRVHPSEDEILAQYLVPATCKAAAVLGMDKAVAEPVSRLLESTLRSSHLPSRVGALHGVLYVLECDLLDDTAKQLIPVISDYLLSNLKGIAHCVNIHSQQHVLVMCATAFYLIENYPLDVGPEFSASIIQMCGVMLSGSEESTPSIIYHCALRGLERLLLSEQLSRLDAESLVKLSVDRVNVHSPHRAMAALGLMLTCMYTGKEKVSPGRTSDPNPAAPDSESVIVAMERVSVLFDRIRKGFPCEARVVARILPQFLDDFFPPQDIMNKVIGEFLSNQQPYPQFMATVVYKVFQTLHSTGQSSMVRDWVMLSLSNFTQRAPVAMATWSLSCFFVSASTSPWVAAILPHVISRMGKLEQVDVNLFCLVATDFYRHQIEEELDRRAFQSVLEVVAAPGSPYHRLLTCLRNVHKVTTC
Pf apPOL inh: Pf-apPOL DNA polymerase inhibition; AID 1794808; actives 0.25% (n = 210,000); inhibition, % at 10 µM; Recombinant Pf-apPOL, molecular beacon fluorescence, 1.5 h
Of the large screens only hits and unclear results are named; the others gave an inactive call; ! = not active in a repeat. Sampled rows, rich in hits. Any-hit rate of the full collection: about 3.5%. No stated cut-off is given here; in the data, active means inhibition above about 50%; inactive means the rest.

O=C(C1CCCN(c2nnc3ccccn23)C1)N1CCOCC1 (centres undefined)	none
Cc1noc(-c2nn(C)c3c2CN(C(=O)C2CCCCC2)CC3)n1	none
Cc1ccc(C2CC(c3cc(Cl)ccc3O)=NC3(CCN(C)CC3)N2)cc1 (centres undefined)	mHTT CaM bind 100
Cc1cc(F)ccc1NC(=O)C1CC(=O)N(c2ccc3c(c2)CCN3C(=O)C2CC2)C1 (centres undefined)	none
C=CCOC(=O)Oc1ccc2c(=O)c(-c3ccccc3OC)coc2c1	none
O=C(Cc1nc(-c2ccccn2)n[nH]1)Nc1cc(F)ccc1F	mHTT CaM bind 95
COc1ccccc1NC(=O)c1c(NCc2ccccn2)sc2c1CCCC2	mHTT CaM bind 50.0
COc1ccc(OC)c(NC(=O)c2ccc(SC)s2)c1	none (no result: mHTT CaM bind)
COc1ccc(NC(=O)NC(c2ccccc2)c2ccccc2)cc1N1CCCC1=O	mHTT CaM bind 55.3
COc1ccc(NS(C)(=O)=O)cc1	none
COC(=O)C1C2C=CC3(CN(c4cccc(C)c4)C(=O)C13)O2 (centres undefined)	mHTT CaM bind 66
CCOc1ccccc1N1CCN(c2nccn3cncc23)CC1	mHTT CaM bind 54
CC(=O)C1=C(C)Nc2sc(C(=O)c3cccc([N+](=O)[O-])c3)c(N)c2C1c1cccnc1 (centres undefined)	mHTT CaM bind 56.6
N#CSCCCCOc1ccc(Cl)cc1	none
CC1=NN(C(=O)c2cccc(O)c2)C(O)(c2ccc(Br)cc2)C1 (centres undefined)	none
CC1(C)CC(=O)C2=C(C1)N=C1c3ccccc3C(=O)C1C2c1ccc(F)cc1 (centres undefined)	mHTT CaM bind 62
COc1ccc(N2CCN(Cc3ccc(F)cc3)C(C)C2=O)c(OC)c1 (centres undefined)	none
CCOc1ccc(NC2=CC(=NS(=O)(=O)c3ccc(OC)cc3)c3ccccc3C2=O)cc1	none
CCOc1cc(/C=C2\C(=O)Nc3ccc(Br)cc32)cc(Cl)c1O	mHTT CaM bind 100.0
O=C(CSc1n[nH]c(-c2ccccc2)n1)c1ccc(O)cc1O	none
O=C(Nc1ccc2c(c1)OCCO2)C1CC(=O)N(CCc2c[nH]c3ccc(Cl)cc23)C1 (centres undefined)	mHTT CaM bind 76.0
O=C(NCc1cccc(CNC(=O)C(Cl)(Cl)Cl)c1)C(Cl)(Cl)Cl	none
O=C(NCc1cccc(Cl)c1)C1CCCN(C(=O)c2cccc(C(F)(F)F)c2)C1 (centres undefined)	none
Cc1nc2ncccn2c1-c1csc(Nc2ccccn2)n1	mHTT CaM bind 73
O=C(NC1CC1)c1ccc(N2CCC(NCc3cc(Br)ccc3O)C2)nc1 (centres undefined)	none
CCCNC(=O)c1ccc2c(c1)ncn2-c1ccc(C)c(Cl)c1	mHTT CaM bind 52
O=C(NC12CC3CC(CC(C3)C1)C2)N1C2CCC1COC2	none
CCNC(=O)N(C)CC(=O)N1N=C(c2ccccc2Cl)CC1c1ccccc1F (centres undefined)	none
COc1cc(C=C2Oc3cc(OC(=O)C4CC4)ccc3C2=O)cc(OC)c1OC	none
CCOc1ccc(C(=O)N2CCC3(CC2)NC(=O)c2cc(C)ccc2N3CC)cc1	none
Cc1ccc(Nc2nc(-c3ccc4c(c3)OCO4)cs2)nc1	none
CC(C)(C)c1ccc(C2C3=C(CCCC3=O)NC3=C2C(=O)c2ccccc23)cc1 (centres undefined)	mHTT CaM bind 63.0
CCc1c(C2CCN(C(=O)c3ccsc3)CC2)noc1N	none
c1ccc2c(c1)CCN2c1c2c(nc3ncnn13)CCC2	none
Cc1ccc(NC(=O)N2CC3CCCN3c3ccccc32)c(C)c1 (centres undefined)	mHTT CaM bind 67
Cc1ccc(-c2ccc(/C=C/C(=O)c3ccco3)o2)cc1	none
Cc1cc(=O)oc(C)c1C(=O)NCc1cccs1	none
COc1ccc(CC(=O)Nc2ccc3ncnc(N4CCCCC4)c3c2)cc1Cl	mHTT CaM bind 55
CN1/C(=C\C(C[N+](=O)[O-])c2ccc3c(c2)OCO3)C(C)(C)c2ccccc21 (centres undefined)	mHTT CaM bind 83
CCN(CC)c1ccc(CNC(=O)c2ccc3[nH]c4c(c3c2)CN(C(C)=O)CC4)cc1	mHTT CaM bind 69.1
CCCCS(=O)(=O)N1CCC(c2nc3ccncc3n2CC(C)C)C1 (centres undefined)	none
COC(=O)c1cccc(NC(=O)C2CCCN(c3nnc4ccc(Cl)cn34)C2)c1 (centres undefined)	none
CCC(=O)Nc1nc(C)c(-c2csc(Nc3cccc(C(C)=O)c3)n2)s1	none
Cc1ccc2c(c1)c1c3n2CCN(C(=O)CN2CCN(C(=O)c4ccco4)CC2)C3CCC1 (centres undefined)	mHTT CaM bind 57
COc1ccc(Cl)cc1NC(=O)c1cc2nc(-c3ccccc3)cc(C)n2n1	none
CCCC(=O)N1CCN(c2nc(C(C)C)c3c(c2C#N)CC(C)(C)OC3)CC1	Pf apPOL inh 89
COc1cc(OC)c2ccc(=O)oc2c1C(CCN1CCCC(C)C1)c1ccc2c(c1)OCO2 (centres undefined)	none
O=C1OC(c2ccc(Cl)c([N+](=O)[O-])c2)=N/C1=C\C=C\c1ccccc1	none
COc1ccc(NC(=O)N2CCN(c3ccc(-n4nc(C)cc4C)nn3)CC2)cc1	none
CCCCOc1ccc(C2C3CCCC=C3C(C#N)=C(N)C2(C#N)C#N)cc1 (centres undefined)	mHTT CaM bind 55.0
CCCCCCN1C[C@H](n2cc(-c3ccc(F)cc3)nn2)[C@@H](O)C[C@@H]1c1ccccc1	mHTT CaM bind 59.7
C=CCc1c(C)nc2nc(SCC(=O)Nc3cccc(Cl)c3)nn2c1C	none
Cc1cc2c(cc1O)CCC/C2=N\OC(=O)c1cccc(Br)c1	none
Cc1ccccc1NC(NC(=O)c1cc([N+](=O)[O-])cc([N+](=O)[O-])c1)C(Cl)(Cl)Cl (centres undefined)	mHTT CaM bind 53
Cc1nc2c(NC3CCN(C(=O)c4ccc(F)cc4)CC3)cccn2n1	none
CCCN1CCCc2cc(CCNC(=O)COCC)ccc21	mHTT CaM bind 59
CCC1CCCCN1C(=O)c1ccc2ncc3c(=O)n(-c4ccccc4)[nH]c3c2c1 (centres undefined)	mHTT CaM bind 66
CN(C)c1cccc(C(=O)Nc2cc(-c3ccsc3)no2)c1	none
Cc1ccc(NC(=O)Nc2ccc(Cl)cc2)cc1	none
COc1ccc(C2Oc3c(cc(Br)cc3OC)C=C2[N+](=O)[O-])cc1OC (centres undefined)	mHTT CaM bind 72
COc1cc(C=Nc2ccc(NC(C)=O)cc2)cc(OC)c1OC	none
COc1ccc(NC(=O)C2CC(=O)N(CCc3c[nH]c4ccc(Cl)cc34)C2)cc1 (centres undefined)	mHTT CaM bind 87.4
CCC(=O)Nc1cccc(-c2noc(C3CCCN(C(=O)c4ccccc4F)C3)n2)c1 (centres undefined)	none
O=C1c2ccccc2C(=O)c2cc(S(=O)(=O)NCc3cccnc3)ccc21	none
Cc1c(Cl)cccc1NC=CC(=O)c1ccc(Cl)cc1	none
O=C1OCCN1C(=O)[C@H]1[C@H](c2ccc(F)cc2)C(c2cccc(Cl)c2)=NN1c1ccc(Br)cc1	mHTT CaM bind 93.6
CCC1Oc2ccc(C)cc2N(Cc2ccccc2Cl)C1=O (centres undefined)	none
O=C(Nc1cccc(Cl)c1)N1CCC2(CC1)Nc1cc(F)ccc1-n1cccc12	mHTT CaM bind 94
CCN1c2cc(F)ccc2C(=O)NC12CCN(C(=O)c1ccc(C)cc1)CC2	none
O=C1OC(c2ccc(Cl)cc2Cl)=N/C1=C\c1ccccc1[N+](=O)[O-]	none
CCCCCOC(=O)CCCN1C(=O)C(=Cc2ccco2)SC1=S	none
Cc1ccc2nc(NC(=O)CSc3ccc(-n4cccn4)nn3)sc2c1	none
COc1ccc2oc(C)c(C(=O)O)c2c1	none
O=C(c1ccccc1)c1c(-c2ccccc2)csc1Nc1ccccc1	none (no result: mHTT CaM bind)

Screens (PubChem BioAssay)
